Reference: ChEMBL document CHEMBL1961873, “Compounds: GSK PKIS; Assays: Nanosyn kinase panel” (2012)

Key:
[1] = molecular target: Sphingosine kinase 1 (Homo sapiens) (UniProt Q9NYA1); conditions: at 1 µM;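 also: mean SPHK1 inhibition value reported from the GSK PKIS kinase panel screen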
[2] = molecular target: T1, Sphingosine kinase 2 (Homo sapiens) (UniProt Q9NRA0); conditions: at 0.1 µM
T1 sequence (whole entry): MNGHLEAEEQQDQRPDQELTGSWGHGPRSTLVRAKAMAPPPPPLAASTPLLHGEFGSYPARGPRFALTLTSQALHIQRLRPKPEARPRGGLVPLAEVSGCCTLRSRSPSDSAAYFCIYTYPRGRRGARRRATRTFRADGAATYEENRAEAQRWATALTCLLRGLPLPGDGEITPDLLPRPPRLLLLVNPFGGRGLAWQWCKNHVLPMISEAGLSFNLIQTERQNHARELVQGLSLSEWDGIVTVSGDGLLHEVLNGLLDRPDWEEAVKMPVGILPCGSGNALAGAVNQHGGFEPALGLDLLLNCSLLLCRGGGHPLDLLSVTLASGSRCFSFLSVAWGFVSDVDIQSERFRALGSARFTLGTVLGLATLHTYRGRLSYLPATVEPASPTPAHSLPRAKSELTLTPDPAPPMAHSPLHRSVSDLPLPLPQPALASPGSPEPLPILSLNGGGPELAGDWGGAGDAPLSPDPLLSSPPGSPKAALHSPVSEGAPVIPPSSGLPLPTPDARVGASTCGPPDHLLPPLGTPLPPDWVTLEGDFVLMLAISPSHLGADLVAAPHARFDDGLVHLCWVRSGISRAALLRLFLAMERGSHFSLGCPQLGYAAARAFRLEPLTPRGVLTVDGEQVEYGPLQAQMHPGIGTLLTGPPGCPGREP

[3] = molecular target: T1, Sphingosine kinase 2 (Homo sapiens); conditions: at 1 µM
[4] = molecular target: Casein kinase II subunit alpha (Homo sapiens) (UniProt P68400); conditions: at 0.1 µM
[5] = molecular target: Casein kinase II subunit alpha (Homo sapiens) (UniProt P68400); conditions: at 1 µM
[6] = molecular target: T2, Inhibitor of nuclear factor kappa-B kinase subunit alpha (Homo sapiens) (UniProt O15111); conditions: at 0.1 µM
T2 sequence (whole entry): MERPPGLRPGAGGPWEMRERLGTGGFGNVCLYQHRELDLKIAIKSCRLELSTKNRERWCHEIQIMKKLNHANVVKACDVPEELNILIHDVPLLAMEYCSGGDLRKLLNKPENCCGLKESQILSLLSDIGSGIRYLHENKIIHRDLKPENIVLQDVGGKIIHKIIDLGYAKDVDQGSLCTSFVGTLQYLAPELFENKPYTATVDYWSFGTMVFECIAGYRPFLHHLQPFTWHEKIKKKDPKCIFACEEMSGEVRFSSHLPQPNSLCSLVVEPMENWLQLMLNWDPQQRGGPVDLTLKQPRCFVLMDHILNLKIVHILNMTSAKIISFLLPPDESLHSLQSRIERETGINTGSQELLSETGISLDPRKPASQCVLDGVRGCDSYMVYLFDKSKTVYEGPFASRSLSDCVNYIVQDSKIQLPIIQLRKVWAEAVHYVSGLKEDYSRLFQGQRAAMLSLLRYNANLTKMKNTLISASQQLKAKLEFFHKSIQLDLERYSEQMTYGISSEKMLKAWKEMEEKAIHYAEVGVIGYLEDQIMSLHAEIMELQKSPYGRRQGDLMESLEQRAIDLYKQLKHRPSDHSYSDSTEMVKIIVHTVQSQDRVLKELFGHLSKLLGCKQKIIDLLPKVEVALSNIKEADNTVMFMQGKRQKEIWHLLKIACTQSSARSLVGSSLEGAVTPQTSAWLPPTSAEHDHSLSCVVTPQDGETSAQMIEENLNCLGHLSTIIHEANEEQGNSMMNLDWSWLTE

[7] = molecular target: T2, Inhibitor of nuclear factor kappa-B kinase subunit alpha (Homo sapiens); conditions: at 1 µM
[8] = molecular target: T3, Inhibitor of nuclear factor kappa-B kinase subunit beta (Homo sapiens) (UniProt O14920); conditions: at 0.1 µM
T3 sequence (whole entry): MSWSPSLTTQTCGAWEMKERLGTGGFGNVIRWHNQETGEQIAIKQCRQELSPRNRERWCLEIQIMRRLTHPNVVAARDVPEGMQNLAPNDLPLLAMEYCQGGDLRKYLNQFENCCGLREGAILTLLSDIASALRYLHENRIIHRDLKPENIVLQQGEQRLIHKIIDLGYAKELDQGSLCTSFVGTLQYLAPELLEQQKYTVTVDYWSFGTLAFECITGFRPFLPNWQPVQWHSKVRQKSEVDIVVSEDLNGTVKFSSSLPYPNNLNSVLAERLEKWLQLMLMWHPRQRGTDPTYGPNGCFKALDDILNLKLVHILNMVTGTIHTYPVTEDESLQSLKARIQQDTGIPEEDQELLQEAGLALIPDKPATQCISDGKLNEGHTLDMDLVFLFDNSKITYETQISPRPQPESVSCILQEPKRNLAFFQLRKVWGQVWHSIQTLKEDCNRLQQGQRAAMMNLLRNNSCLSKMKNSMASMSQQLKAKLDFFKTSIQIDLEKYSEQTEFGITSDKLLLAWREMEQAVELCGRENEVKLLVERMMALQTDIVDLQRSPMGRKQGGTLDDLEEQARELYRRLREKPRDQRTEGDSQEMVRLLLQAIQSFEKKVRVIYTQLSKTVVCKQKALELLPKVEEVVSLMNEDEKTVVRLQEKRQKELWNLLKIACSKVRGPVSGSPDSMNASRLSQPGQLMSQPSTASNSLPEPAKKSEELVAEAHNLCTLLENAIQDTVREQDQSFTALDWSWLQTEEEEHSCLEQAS

[9] = molecular target: T3, Inhibitor of nuclear factor kappa-B kinase subunit beta (Homo sapiens); conditions: at 1 µM
[10] = molecular target: T4, Inhibitor of nuclear factor kappa-B kinase subunit epsilon (Homo sapiens) (UniProt Q14164); conditions: at 0.1 µM;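 also: mean inhibition of IKKε reported, from the GSK PKIS dataset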
T4 sequence (whole entry): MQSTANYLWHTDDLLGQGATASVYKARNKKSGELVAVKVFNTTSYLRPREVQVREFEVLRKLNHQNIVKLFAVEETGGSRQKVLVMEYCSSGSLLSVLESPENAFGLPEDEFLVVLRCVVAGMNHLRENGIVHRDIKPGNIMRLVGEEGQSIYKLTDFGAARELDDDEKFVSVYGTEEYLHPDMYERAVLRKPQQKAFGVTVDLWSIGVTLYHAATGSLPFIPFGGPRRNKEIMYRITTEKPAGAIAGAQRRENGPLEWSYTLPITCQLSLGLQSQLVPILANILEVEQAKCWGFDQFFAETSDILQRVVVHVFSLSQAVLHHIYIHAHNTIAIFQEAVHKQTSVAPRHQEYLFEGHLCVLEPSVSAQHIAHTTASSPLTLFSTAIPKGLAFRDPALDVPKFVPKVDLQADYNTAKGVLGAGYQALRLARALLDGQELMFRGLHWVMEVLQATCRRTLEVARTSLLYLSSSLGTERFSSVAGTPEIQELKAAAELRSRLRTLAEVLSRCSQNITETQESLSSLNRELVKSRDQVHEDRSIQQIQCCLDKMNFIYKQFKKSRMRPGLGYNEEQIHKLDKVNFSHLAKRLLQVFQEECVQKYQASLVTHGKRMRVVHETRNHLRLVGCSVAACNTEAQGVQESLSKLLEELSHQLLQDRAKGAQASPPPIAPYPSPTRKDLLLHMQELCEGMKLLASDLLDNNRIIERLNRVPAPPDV

Chain of Sphingosine kinase 1 (Homo sapiens) (Q9NYA1 whole entry): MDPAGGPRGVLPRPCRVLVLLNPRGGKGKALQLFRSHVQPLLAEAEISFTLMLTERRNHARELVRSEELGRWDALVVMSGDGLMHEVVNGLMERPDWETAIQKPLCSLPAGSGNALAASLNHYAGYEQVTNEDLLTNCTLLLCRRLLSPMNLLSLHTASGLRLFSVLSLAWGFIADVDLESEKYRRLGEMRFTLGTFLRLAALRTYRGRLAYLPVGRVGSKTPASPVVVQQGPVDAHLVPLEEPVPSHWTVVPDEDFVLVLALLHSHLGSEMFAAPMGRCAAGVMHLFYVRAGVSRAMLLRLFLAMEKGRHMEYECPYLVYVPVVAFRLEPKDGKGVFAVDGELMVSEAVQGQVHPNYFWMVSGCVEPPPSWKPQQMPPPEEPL
Chain of Casein kinase II subunit alpha (Homo sapiens) (P68400 whole entry, looked up): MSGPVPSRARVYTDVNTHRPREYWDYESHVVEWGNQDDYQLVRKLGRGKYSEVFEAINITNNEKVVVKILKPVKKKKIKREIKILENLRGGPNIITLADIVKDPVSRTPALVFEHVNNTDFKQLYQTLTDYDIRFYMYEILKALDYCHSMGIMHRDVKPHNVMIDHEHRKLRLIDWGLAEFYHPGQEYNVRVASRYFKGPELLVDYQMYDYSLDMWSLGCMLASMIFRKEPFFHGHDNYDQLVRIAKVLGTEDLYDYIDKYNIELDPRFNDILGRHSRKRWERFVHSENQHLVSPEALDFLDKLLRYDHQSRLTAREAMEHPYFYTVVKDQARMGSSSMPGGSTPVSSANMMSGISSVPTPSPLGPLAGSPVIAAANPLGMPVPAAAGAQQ

SMILES	inhibition [1] [%]	inhibition [2] [%]	inhibition [3] [%]	inhibition [4] [%]	inhibition [5] [%]	inhibition [6] [%]	inhibition [7] [%]	inhibition [8] [%]	inhibition [9] [%]	inhibition [10] [%]
COc1ccc2[nH]c3c4[nH]c5ccc(OC)cc5c4c4c(c3c2c1)C(=O)NC4=O	-1.68	-2.46	-0.32	6.4	15.9	5.28	6.84	3.54	4.71	13.5
[O-][S+]1CCN(Cc2ccc(-c3ccc4ncnc(Nc5ccc(OCc6cccc(F)c6)c(Cl)c5)c4c3)o2)CC1	1.32	4.71	0.73	12.8	4.15	8.15	9.46	9.09	7.58	11.3
COc1ccc(CNC(=O)c2ccc(-c3cc(-c4nnc(C)o4)ccc3C)cc2)cc1	-0.2	1.04	0.14	6.07	16.4	2	7.25	1.12	4.56	5.88
FC(F)(F)c1cccc(-c2nn3ncccc3c2-c2ccnc(Nc3ccc4c(c3)OCCO4)n2)c1	1.14	0.13	-0.65	0.21	-1.98	3.23	0.65	2.71	0.36	2.48
NC(=O)c1sc(-n2cnc3ccc(C(F)(F)F)cc32)cc1OCc1ccccc1Br	-0.89	-0.23	-0.48	3.45	5.66	12.5	11.2	6.41	6.44	5.17
COC(=O)Nc1nc2ccc(S(=O)(=O)c3ccc(NC(=O)Nc4cc(C(F)(F)F)ccc4F)cc3)cc2[nH]1	-2.79	-0.31	0.98	-0.42	-2.21	6.4	2.23	5.3	7.84	2.8
Cc1ccc(O)cc1Nc1ccnc2cc(-c3ccccn3)ccc12	0.38	0.62	-0.19	1.53	-1.39	1.97	-1.79	6.75	1.3	5.73
CCNC(=O)O[C@H]1CN[C@H](C#Cc2cc3ncnc(Nc4ccc(OCc5cccc(F)c5)c(Cl)c4)c3s2)C1	-0.72	0.52	-3.06	0.94	-1.06	2.78	-6.68	3.34	1.97	2.87
CCN(CC)S(=O)(=O)c1ccc(OC)c(Nc2ncc(-c3ccccc3)o2)c1	-3.4	-1.48	0.49	2.99	15.1	3.54	-6.23	0.24	-0.16	2.98
N#Cc1c(NC(=O)CN2CCOCC2)sc2c1CCCC2	-2.59	1.39	-0.6	6.02	10.9	6.78	6.16	4.25	5.09	9.02
O=S(=O)(CCNCc1ccc(-c2ccc3ncnc(Nc4ccc(OCc5cccc(F)c5)c(Cl)c4)c3c2)o1)c1ccccc1	-5.05	-0.55	0.69	10.6	5.49	2.96	-0.88	6.77	7.07	12
CC(C)COC(=O)c1ccc2c(c1)/C(=C/Nc1ccc(S(N)(=O)=O)cc1)C(=O)N2	1.92	-0.06	-0.44	7.86	47.2	-1.06	3.25	-0.4	6.93	46.2
CNC(=O)c1cncc(/C=C/c2ccccc2Cl)c1	-2.41	0.11	-0.01	0.75	8.72	2.99	-3.09	-0.46	1.87	2.76
CCOc1ccc2c(-c3ccnc(Nc4cccc(C(F)(F)F)c4)n3)cnn2n1	-1.13	2.38	-1.13	5.72	7.82	11.5	6.76	4.08	3.66	8.35
CC(=O)NCc1cccc(C#Cc2cncnc2Nc2ccc(OCc3cccc(F)c3)c(Cl)c2)c1	-1.56	-0.13	-2.39	-0.56	1.55	-0.42	3.17	-1.42	1.29	0.37
COC(=O)c1sc(-n2cnc3cc(OC)c(OC)cc32)cc1OCc1ccccc1C(F)(F)F	1.91	0.14	-2.19	0.66	-0.18	3.9	5.32	5.59	4.11	3.88
CN1CCC(n2cnc(-c3ccc(F)cc3)c2-c2ccnc(N)n2)CC1	-3.49	0	-1.67	8.38	42.7	1.97	6.98	4.41	4.02	3.07
COc1cc(N2CCN(C(C)C)CC2)ccc1Nc1nc(Nc2ccc(F)cc2C(N)=O)c2cc[nH]c2n1	0.04	-0.73	-1.03	15.7	54.7	0.45	-0.19	2.59	3.32	0.77
CC(=O)Nc1cccc(C#Cc2cncnc2Nc2ccc(OCc3cccc(F)c3)c(Cl)c2)c1	-1.15	-0.41	-2.47	-0.51	-4.66	3.13	-2.41	2.6	-1.07	0.8
